High-throughput results (PubChem)
An excerpt weighted towards active compounds, which were near 15% of everything screened.
HCV inhibitor – inhibitors of hepatitis C virus infection. Huh7.5.1 HCVcc-Cre infection, luciferase reporter, 44 h. Potency, µM (doses to about 41.8 µM), without a hit: at the top dose activity change, negative = inhibition, most hits filed as inhibitors. 340,000 tested, 3.4% active. AID 651820; further: potency means the concentration at half of the fitted maximal effect; on the % scale 0 is the no-effect control and ±100 the full control effect
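Compounds are dispensed onto cells plated 4 h earlier at 1,000 per well, with HCVcc-Cre virus (about 0.5 moi) added next. Following 44 h of culture, luminescent signal is measured for 15 sec after 15 min with substrate at room temperature.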
Sm TGR block – inhibitors of Schistosoma mansoni thioredoxin glutathione reductase; Q962Y6; purified TGR, DTNB reduction, TNB absorbance 405 nm; Potency, µM (doses to about 114 µM), inactives show top-dose activity change, negative = inhibition, most hits filed as inhibitors; 360,000 tested, 3% active; AID 485364; further: potency means the concentration at half of the fitted maximal effect; on the % scale 0 is the no-effect control and ±100 the full control effect; nearly all actives have a fitted effect of over 60% in size
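Kinetic colorimetric format: TGR-catalysed, NADPH-driven DTNB reduction monitored via TNB absorbance. Enzyme dispensed at 20 nM; compound exposure 15 min at room temperature before reaction start.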
SARS PLP yeast – inhibitors of SARS-CoV papain-like protease in yeast | S. cerevisiae expressing SARS-CoV PLpro, growth rescue | Potency, µM (highest dose often 32.9 µM), inactives show at the top dose activity, positive = growth rescue, actives largely listed as activators | 330,000 tested, 0.19% active | AID 485353; calls by dose curve; further: potency means the concentration at half of the fitted maximal effect; 0% is about no effect; nearly all actives have a fitted effect of over 55% in size
Pf growth 96h – inhibits malaria parasite growth, 96 h; P. falciparum luciferase reporter growth, 96 h; Potency, µM (series often up to 28.7 µM), for the others: top-dose activity change, negative = inhibition, usual class: inhibitors; 320,000 tested, 6.9% active; AID 504834; further: potency means the concentration at half of the fitted maximal effect; on the % scale 0 is the no-effect control and ±100 the full control effect
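Luminescence readout: decreased luciferase signal marks inhibited growth of reporter-expressing P. falciparum in infected red cells (2% hematocrit, 0.05% parasitemia final), exposed to compound two generations (96 h, 37 C, 5% CO2).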
HCMV antiviral – human cytomegalovirus inhibition; HFF cells, HCMV-luciferase reporter, 72 h; hits give low values; 410,000 tested, 4.5% active; activity change, negative = inhibition, % at 57.5 µM; in the data active means activity change below about -60%; inconclusive means no clear call, values can overlap the other calls; inactive means above about -39%; further: on the % scale 0 is the no-effect control and ±100 the full control effect
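Screen run at 2 compound doses on HFFs infected with reporter HCMV, MOI 1 PFU/cell. Luciferase activity from cell lysates at 72 h post infection gave inhibition relative to buffer-only and Salinomycin wells.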
Pf growth 48h – P. falciparum growth inhibition at 48 hours (one generation) | P. falciparum luciferase growth in erythrocytes, 48 h | 310,000 tested, 5.9% active | Potency, µM (doses to about 28.7 µM), inactives show at the highest dose activity change, negative = inhibition, actives largely listed as inhibitors; further: potency means the concentration at half of the fitted maximal effect; on the % scale 0 is the no-effect control and ±100 the full control effect
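Cell-based growth assay: transgenic P. falciparum expressing firefly luciferase, cultured in red cells within RPMI 1640 containing 0.5% w/v Albumax, 24 mM bicarbonate and gentamycin. A drop in luciferase activity indicates inhibition.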
Numbers without * were called inactive; ! = not active in a repeat; [ ] = another dose, or the depositor's remark. Unless noted, the call rests on the fitted dose curve; in most records, active means well fitted curve in the direction sought with a large enough effect; inconclusive means small, poorly fitted or top-dose-only effect, or another doubt; inactive means no such curve, though single readings can be large; an effect the other way counts as inactive or inconclusive.

What do the screens show for `O=C(Oc1cccccc1=O)c1ccccc1`?
HCV inhibitor: -5%; Sm TGR block: -23%; SARS PLP yeast: 3%; Pf growth 96h: 15µM*; HCMV antiviral: -3; Pf growth 48h: inconclusive

How did CC(C)Sc1nc2ccccc2n1CC(=O)O do in these assays?
HCV inhibitor: 7%; Sm TGR block: 0%; SARS PLP yeast: 0%; Pf growth 96h: -26%; HCMV antiviral: 1; Pf growth 48h: 28%

How did Cc1ccc(NC(=O)C2(c3ccc([N+](=O)[O-])cc3)CCCC2)cc1 do in these assays?
HCV inhibitor: inconclusive; Sm TGR block: 1%; SARS PLP yeast: 23%; Pf growth 96h: -3%; HCMV antiviral: -25; Pf growth 48h: 2.6µM*

What do the screens show for `O=C1CSC(c2ccccn2)N1c1ccc(C(F)(F)F)cc1` (stereo unspecified)?
HCV inhibitor: -27%; Sm TGR block: -5%; SARS PLP yeast: 0%; Pf growth 96h: inconclusive; HCMV antiviral: 21; Pf growth 48h: 2.9µM*

Results for COc1ccc(OCCCC(=O)OCC(=O)c2ccc3c(c2)NC(=O)CO3)cc1 ?
HCV inhibitor: 6%; Sm TGR block: 45µM*; SARS PLP yeast: -7%; Pf growth 96h: 0%; HCMV antiviral: -20; Pf growth 48h: 5%

How did COc1ccc(/C=C2\SC(=Nc3ccccc3OC)NC2=O)cc1 do in these assays?
HCV inhibitor: inconclusive; Sm TGR block: -2%; SARS PLP yeast: -16%; Pf growth 96h: 34%; HCMV antiviral: 4; Pf growth 48h: 0.33µM*

What do the screens show for `C/C(=N\NC(=O)Cc1ccccc1)c1ccc(Br)s1`?
HCV inhibitor: -5%; Sm TGR block: 0%; SARS PLP yeast: 12%; Pf growth 96h: 78%; HCMV antiviral: 75; Pf growth 48h: 27%

Results for CCOC(=O)C1CCN(CCC(=O)Nc2ccc(C)c(C)c2)CC1 ?
HCV inhibitor: -15%; Sm TGR block: 9%; SARS PLP yeast: 0%; Pf growth 96h: 13%; HCMV antiviral: -67*; Pf growth 48h: -4%

How did Cn1c(Cn2cnc([N+](=O)[O-])n2)nnc1SCC(=O)Nc1ccccc1 do in these assays?
HCV inhibitor: -1%; Sm TGR block: -12%; SARS PLP yeast: 13%; Pf growth 96h: 2.9µM*; HCMV antiviral: 24; Pf growth 48h: 14%

How did CC(C)CCNC(=O)NC(=O)CSc1ncccn1 do in these assays?
HCV inhibitor: -3%; Sm TGR block: 3%; SARS PLP yeast: -1%; Pf growth 96h: 30%; HCMV antiviral: 30; Pf growth 48h: 0%

Results for CN(C)N=Nc1ccc(-c2cn(Cc3ccccc3)cn2)cc1 ?
HCV inhibitor: 11%; Sm TGR block: -19%; SARS PLP yeast: -8%; Pf growth 96h: 4.7µM*; HCMV antiviral: 125; Pf growth 48h: inconclusive

Results for Cc1ccc(S(=O)(=O)c2nnn3c2nc(N2CCN(c4ccccc4F)CC2)c2ccccc23)cc1C ?
Sm TGR block: 1%; HCMV antiviral: 0

Results for Cc1ccc(S(=O)(=O)N(Cc2ccccc2)c2ccccc2C(=O)NCc2cccnc2)cc1 ?
HCV inhibitor: -1%; Sm TGR block: -6%; SARS PLP yeast: -1%; Pf growth 96h: 20%; HCMV antiviral: -6; Pf growth 48h: 5.2µM*

Results for COc1ccc(C(=O)Nc2ccccc2C(=O)OCc2cc(=O)n3c4c(sc3n2)CCCC4)cc1 ?
Sm TGR block: 4%; HCMV antiviral: -20

Results for COc1cc(CC(=O)NCC(C)(C)N2CCOCC2)cc(OC)c1OC ?
HCV inhibitor: 18%; Sm TGR block: -2%; SARS PLP yeast: -1%; Pf growth 96h: 26%; HCMV antiviral: -15; Pf growth 48h: 1%

Results for Cc1nc2ccn(Cc3cccnc3)c(=O)c2cc1C(=O)NCc1ccc(Cl)cc1 ?
Sm TGR block: 12%; HCMV antiviral: -19

How did Cc1c(Cl)cccc1NC(=O)c1cc2sccc2n1Cc1ccc(F)cc1 do in these assays?
Sm TGR block: 8%; HCMV antiviral: -16

How did CN(C1CCCCC1)S(=O)(=O)c1ccc(C(=O)O)cc1 do in these assays?
HCV inhibitor: 2%; Sm TGR block: 2%; SARS PLP yeast: 5%; Pf growth 96h: 12µM*; HCMV antiviral: 15

What do the screens show for `CC/C(C)=N/Nc1nc2c(c(=O)[nH]c(=O)n2C)n1Cc1ccccc1`?
HCV inhibitor: -20%; Sm TGR block: inconclusive; SARS PLP yeast: -3%; Pf growth 96h: inconclusive; HCMV antiviral: 81; Pf growth 48h: inconclusive

How did Cc1ccc(S(=O)(=O)N2CC3CCCN3c3ccc(C(F)(F)F)cc32)cc1 (stereo unspecified) do in these assays?
HCV inhibitor: inconclusive; Sm TGR block: -20%; SARS PLP yeast: 3%; Pf growth 96h: inconclusive; HCMV antiviral: -19; Pf growth 48h: 10µM*

How did O=[N+]([O-])c1nn(-c2ccc3c(c2)OCCO3)n(O)c1=Nc1ccc(Cl)cc1 do in these assays?
HCV inhibitor: 7.1µM*; Sm TGR block: 35µM*; SARS PLP yeast: 12%; Pf growth 96h: inconclusive; HCMV antiviral: -91*; Pf growth 48h: 15%

How did COc1cccc(NC(=O)CN(C)C(=O)C2CCN(C(=O)c3ccccc3C)CC2)c1 do in these assays?
HCV inhibitor: 14%; Sm TGR block: 0%; SARS PLP yeast: 1%; Pf growth 96h: inconclusive; HCMV antiviral: -11; Pf growth 48h: 3%

Results for COc1cc(CCC(=O)Nc2cc(Cl)ccc2N2CCN(C)CC2)cc(OC)c1OC ?
HCV inhibitor: inconclusive; Sm TGR block: -3%; SARS PLP yeast: 8%; HCMV antiviral: 10; Pf growth 48h: 12µM*

How did COCCOC(=O)c1c(NC(=O)COC(=O)Cc2cccc(OC)c2)sc(C(N)=O)c1C do in these assays?
HCV inhibitor: 13%; Sm TGR block: 7%; SARS PLP yeast: 0%; Pf growth 96h: -1%; HCMV antiviral: -2; Pf growth 48h: 4%

What do the screens show for `CC(C)(C)OC(=O)C[C@@H]1C/C=C\C[C@@H](CC(=O)N(CCO)Cc2ccccc2)C(=O)N2CCC[C@@H]2COC1=O`?
HCV inhibitor: 5%; SARS PLP yeast: -1%; HCMV antiviral: 5
